For assay [1], the target named is Rap guanine nucleotide exchange factor 3 (Homo sapiens) (UniProt O95398). The assay can be described thus: Confirmatory qHTS for agonist of cAMP-regulated guanine nucleotide exchange factor 3 (EPAC1) (AID 1645881). Further: nearly all actives have a fitted effect of over 75% in size. Further: potency means the concentration at half of the fitted maximal effect.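 On activation: EPAC1 catalysed release of BODIPY-GDP from Rap1B seen as fluorescence loss; 100% = effect of cAMP agonist control.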 In general terms: In qHTS, concentration-response curves come from the screen itself.
Assay [2] addresses Rap guanine nucleotide exchange factor 4 (Homo sapiens) (UniProt Q8WZA2). The experiment in a line: Confirmatory qHTS for agonist of cAMP-regulated guanine nucleotide exchange factor 4 (EPAC2) (AID 1645884).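 Further: nucleotide exchange releases bodipy-GDP from Rap1 and this lowers its fluorescence; on the % scale 0 is the no-effect control and ±100 the full control effect; nearly all actives have a fitted effect of over 65% in size.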
Assay [3] has the same target. The assay can be described thus: Confirmatory qHTS for antagonist of cAMP-regulated guanine nucleotide exchange factor 4 (EPAC2) (AID 1645885). Further: nearly all actives have a fitted effect of over 25% in size. Further: potency means the concentration at half of the fitted maximal effect. On activity change, negative = inhibition: on the % scale 0 is the no-effect control and ±100 the full control effect.
The target of assay [4] is Rap guanine nucleotide exchange factor 3 (Homo sapiens) (UniProt O95398). The experiment in a line: Counterscreen qHTS for antagonist of cAMP-regulated guanine nucleotide exchange factor 3 (EPAC1) (AID 1645888).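 Further: fluorescence loss as bound BODIPY-GDP is released from Rap1B; % of control where 0% means no effect.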 Put shortly: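 Rap1B–BODIPY-GDP (250 nM) with 50 uM GDP; compounds pin-transferred to 9.74 nM–152 uM final (activator) or from 7.32 nM upwards (inhibitor). Fluorescence Ex/Em 480/540 nm read at 5 and 30 min, then after adding cAMP or buffer, at room temperature.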
Background: The purpose of a counterscreen is to sort out artefacts and off-target activity.

Records with an inconclusive call do not appear. Values without a mark were called inactive. Activity calls are given as the source filed them. The call rests on the fitted dose curve; in most records, active means well fitted curve in the direction sought with a large enough effect; inconclusive means small, poorly fitted or top-dose-only effect, or another doubt; inactive means no such curve, though single readings can be large; an effect the other way counts as inactive or inconclusive.

Chain of Rap guanine nucleotide exchange factor 4 (Homo sapiens) (Q8WZA2 whole entry, looked up): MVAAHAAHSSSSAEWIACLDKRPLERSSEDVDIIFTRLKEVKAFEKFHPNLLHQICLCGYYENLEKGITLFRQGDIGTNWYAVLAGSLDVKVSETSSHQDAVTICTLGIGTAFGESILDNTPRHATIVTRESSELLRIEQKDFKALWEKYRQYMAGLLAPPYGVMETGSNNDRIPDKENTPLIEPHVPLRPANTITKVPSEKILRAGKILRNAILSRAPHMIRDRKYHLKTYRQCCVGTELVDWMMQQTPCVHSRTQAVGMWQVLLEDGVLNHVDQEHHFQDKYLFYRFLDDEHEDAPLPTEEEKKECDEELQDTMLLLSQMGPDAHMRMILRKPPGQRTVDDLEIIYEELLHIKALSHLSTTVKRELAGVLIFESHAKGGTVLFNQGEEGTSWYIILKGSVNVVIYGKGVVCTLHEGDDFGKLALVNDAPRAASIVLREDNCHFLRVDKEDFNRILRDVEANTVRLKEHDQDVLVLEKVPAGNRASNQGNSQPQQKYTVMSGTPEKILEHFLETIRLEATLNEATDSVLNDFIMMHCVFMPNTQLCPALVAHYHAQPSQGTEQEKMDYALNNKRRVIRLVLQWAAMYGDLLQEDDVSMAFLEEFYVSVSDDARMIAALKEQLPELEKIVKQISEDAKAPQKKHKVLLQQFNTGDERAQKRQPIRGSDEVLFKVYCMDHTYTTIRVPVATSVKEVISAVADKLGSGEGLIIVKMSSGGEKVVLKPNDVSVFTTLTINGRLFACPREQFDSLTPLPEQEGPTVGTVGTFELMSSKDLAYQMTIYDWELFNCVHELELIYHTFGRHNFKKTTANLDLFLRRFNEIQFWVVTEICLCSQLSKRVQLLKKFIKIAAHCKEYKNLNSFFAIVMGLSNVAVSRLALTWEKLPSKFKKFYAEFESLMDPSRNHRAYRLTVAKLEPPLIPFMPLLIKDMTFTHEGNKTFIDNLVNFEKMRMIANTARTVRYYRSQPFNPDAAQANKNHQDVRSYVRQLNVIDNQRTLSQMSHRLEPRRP
Chain of Rap guanine nucleotide exchange factor 3 (Homo sapiens) (O95398 whole entry, looked up): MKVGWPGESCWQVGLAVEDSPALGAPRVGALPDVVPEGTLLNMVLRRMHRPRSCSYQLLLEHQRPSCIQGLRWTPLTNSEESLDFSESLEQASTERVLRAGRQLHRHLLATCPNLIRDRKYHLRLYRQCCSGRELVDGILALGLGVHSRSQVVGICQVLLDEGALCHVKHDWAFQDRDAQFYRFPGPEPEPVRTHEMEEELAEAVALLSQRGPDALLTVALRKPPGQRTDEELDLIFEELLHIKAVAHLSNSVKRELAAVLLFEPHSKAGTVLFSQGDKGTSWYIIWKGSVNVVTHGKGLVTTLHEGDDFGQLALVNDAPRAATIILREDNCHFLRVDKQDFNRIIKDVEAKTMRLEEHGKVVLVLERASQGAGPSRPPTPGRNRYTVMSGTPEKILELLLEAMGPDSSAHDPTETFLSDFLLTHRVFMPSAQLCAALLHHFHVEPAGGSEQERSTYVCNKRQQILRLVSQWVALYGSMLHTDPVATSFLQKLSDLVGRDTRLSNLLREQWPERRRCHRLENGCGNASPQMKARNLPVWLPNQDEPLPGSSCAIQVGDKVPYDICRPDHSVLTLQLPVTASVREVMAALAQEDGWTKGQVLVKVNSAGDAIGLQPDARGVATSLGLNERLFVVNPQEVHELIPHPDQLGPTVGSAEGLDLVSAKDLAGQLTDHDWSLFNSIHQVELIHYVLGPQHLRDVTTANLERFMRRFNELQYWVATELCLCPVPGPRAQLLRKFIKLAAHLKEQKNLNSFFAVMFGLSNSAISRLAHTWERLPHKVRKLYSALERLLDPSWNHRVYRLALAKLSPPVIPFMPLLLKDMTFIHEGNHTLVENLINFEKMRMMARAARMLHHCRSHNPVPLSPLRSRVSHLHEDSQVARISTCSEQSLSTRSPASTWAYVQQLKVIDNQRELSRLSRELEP

With `O=C(O)/C=C\C(=O)Nc1ccccc1C#Cc1ccc(Br)cc1`, the Potency entry in assay [1], in assay [2] and in assay [4] was “inactive” throughout. In assay [3], the Potency was 1.35 µM (active).
Regarding `O=C1C(=O)c2cccnc2-c2ncccc21`, the Potency entry in assay [1], in assay [2], in assay [3] and in assay [4] was “inactive” each time.
In the case of `COc1ccc(Cl)cc1NC(=O)CN(C)C(=O)c1cc(-c2ccncc2)nc2ccccc12`, the Potency result in assay [1], in assay [2], in assay [3] and in assay [4] was “inactive” throughout.
In the case of `Cc1ccc(-c2nc3c(c(=O)[nH]c(=O)n3Cc3ccccc3)n2C)o1`, the Potency result in assay [1], in assay [2], in assay [3] and in assay [4] was “inactive” each time.
With `O=C(O)CC/C(=C/c1cccc(NC(=O)c2ccccc2Cl)c1)c1nc2ccccc2s1`, the Potency in assay [1] is 100 µM (active). The Potency result in assay [2], in assay [3] and in assay [4] was “inactive” throughout.
For the compound `Cc1cc(/C=C2\C(=N)N3N=C(c4ccco4)SC3=NC2=O)c(C)n1Cc1ccccc1`, the Potency result in assay [1], in assay [2], in assay [3] and in assay [4] was “inactive” throughout.
As to `O=C(Nc1cc(S(=O)(=O)Nc2ccc(Cl)cc2)ccc1O)c1ccc(S(=O)(=O)N2CCCCCC2)cc1`, the Potency result in assay [1], in assay [2], in assay [3] and in assay [4] was “inactive” in each case.
For the compound `CC[C@@H]1CC=C[C@H]2[C@H]1C(=O)N(Cc1ccccc1)[C@H]2c1ccc(OC)c(Cl)c1`, the Potency result in assay [1], in assay [2], in assay [3] and in assay [4] was “inactive” each time.
As to `Cc1ccc(C(=O)N2CCc3cc(CNC(=O)CSc4ccccc4)ccc32)cc1`, the Potency entry in assay [1], in assay [2], in assay [3] and in assay [4] was “inactive” each time.
As for `O=C(/C=C/c1ccco1)Nc1nc(-c2ccccn2)cs1`, the Potency result in assay [1], in assay [2], in assay [3] and in assay [4] was “inactive” in each case.
Regarding `CC(CNC(=O)c1sc2ncccc2c1-n1cccc1)c1ccccc1` (stereo not drawn), the Potency result in assay [1], in assay [2], in assay [3] and in assay [4] was “inactive” each time.
Turning to `Cc1cccc(-n2ccnc2SCC(=O)Nc2ccc(F)cc2F)c1C`, the Potency result in assay [1], in assay [2], in assay [3] and in assay [4] was “inactive” each time.
For the compound `Cc1ccc(-n2c(CCC(=O)O)ccc2-c2cccs2)cc1Cl`, the Potency entry in assay [1], in assay [2] and in assay [4] was “inactive” in each case. In addition, in assay [3], the outcome is “inactive [at 12.7 µM]”.
As to `Cc1c(N=Cc2cc(Br)cc(Br)c2O)cccc1C(=O)O`, the Potency result in assay [1] and in assay [3] was “inactive” each time. Moreover, the activation in assay [2] is -1.44% [at 17.1 µM, percent relative to cAMP agonist control]. In addition, the activity change, negative = inhibition in assay [4] was -0.566% [at 30.8 µM].
For the compound `COc1cc(OC)c(NC(=O)CN(C)S(=O)(=O)c2ccc(-c3ccc(=O)[nH]n3)s2)cc1Cl`, the Potency entry in assay [1], in assay [2], in assay [3] and in assay [4] was “inactive” in each case.
For `CCn1c(=O)c(C(=O)Nc2ccccc2S(N)(=O)=O)c(O)c2ccccc21`, the Potency entry in assay [1], in assay [2], in assay [3] and in assay [4] was “inactive” each time.
On to `COc1ccc(C(=O)CSc2nnc(-c3ccco3)c(-c3ccco3)n2)cc1`, for which the Potency result in assay [1], in assay [2], in assay [3] and in assay [4] was “inactive” each time.
For `COc1cccc(C(=O)Nc2cccc(C(=O)OCc3cc(=O)n4c(C)csc4n3)c2)c1`, the Potency result in assay [1], in assay [2], in assay [3] and in assay [4] was “inactive” in each case.
Regarding `Cc1ccccc1C(=O)Nc1sc2c(c1C(=O)N1CCCCC1)CCC(C)C2` (stereo not drawn), the Potency entry in assay [1], in assay [2], in assay [3] and in assay [4] was “inactive” throughout.
Regarding `CCc1ccc2occ(CC(=O)Nc3ccc(C)c(C)c3)c2c1`, the Potency entry in assay [1], in assay [2], in assay [3] and in assay [4] was “inactive” throughout.
On to `CC(=O)N1N=C(c2ccc(Cl)cc2)CC1c1ccc([N+](=O)[O-])cc1` (stereo not drawn), for which the Potency result in assay [1] and in assay [3] was “inactive” throughout. Further, in assay [2], the activation was 7.36% [at 17.1 µM, percent relative to cAMP agonist control]. Further, the activity change, negative = inhibition in assay [4] was 2.9% [at 30.8 µM].
Turning to `Oc1c(C2=NCCNC(C(F)(F)F)=C2)ccc2ccccc12`, the Potency entry in assay [1], in assay [2], in assay [3] and in assay [4] was “inactive” each time.
With `CC(C)C(CCNC(=O)CC(Cc1ccccc1)c1ccco1)c1ccco1` (stereo not drawn), the Potency result in assay [1] and in assay [3] was “inactive” each time. The activation in assay [2] was 3.03% [at 17.1 µM, percent relative to cAMP agonist control]. In addition, the activity change, negative = inhibition in assay [4] was 24.9% [at 30.8 µM].
Turning to `Cc1cc(SCC(=O)N/N=C/c2ccc(O)c(O)c2)nc2ccccc12`, the Potency entry in assay [1] and in assay [3] was “inactive” throughout. Moreover, in assay [2], the activation is 5.52% [at 17.1 µM, percent relative to cAMP agonist control]. In assay [4], the activity change, negative = inhibition was -2.02% [at 30.8 µM].
Turning to `CCOC(=O)c1cnc2ccc(C(=O)OC)cc2c1Nc1ccccc1CC`, the Potency result in assay [1], in assay [2], in assay [3] and in assay [4] was “inactive” in each case.
Turning to `Cc1cccc(C)c1NC(=O)Cn1c(=O)n(Cc2ccc(C(=O)NCc3ccco3)cc2)c(=O)c2sccc21`, the Potency result in assay [1], in assay [2], in assay [3] and in assay [4] was “inactive” in each case.
In the case of `O=C1c2ccccc2C(=O)C12OC2c1cccc2ccccc12` (stereo not drawn), the Potency result in assay [1], in assay [2], in assay [3] and in assay [4] was “inactive” in each case.

The values above are taken from PubChem BioAssay (NCATS).
